# Laboratory results: the supplement of paper PMC6992640
# Tests used:
# Assay in all cases: cell viability of combination (% of vehicle); higher = less cytotoxic
# Conditions in all cases: 1 µM; 72 h; partner dose: 10 nM
# [1] = tested on: HCI01 (cells of a triple-negative basal-like breast cancer xenograft)
# Experimental: (§1)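 PDX cells were treated for 72 h with each drug at 1 µM plus carfilzomib (10 nM; 100 nM for WHIM2). Luciferase viability is expressed as percent of vehicle.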
# [2] = tested on: UCD52 (cells of a triple-negative basal-like breast cancer xenograft)
# Experimental: as §1
# [3] = tested on: WHIM30 (cells of a triple-negative basal-like breast cancer xenograft)
# Experimental: as §1
# [4] = tested on: HCI01; remark: listed apart in the source
# Experimental: (§2)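 PDX cells were treated for 72 h with each drug at 1 µM plus afatinib (10 nM; 1 µM for WHIM30). Luciferase viability is expressed as percent of vehicle.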
# [5] = tested on: UCD52; remark: listed apart in the source
# Experimental: as §2
# [6] = tested on: WHIM2 (cells of a triple-negative basal-like breast cancer xenograft)
# Experimental: as §2
smiles,measurement,setting,value
COC(=O)C1=C(C)NC(C)=C(C(=O)OCCN(C)Cc2ccccc2)C1c1cccc([N+](=O)[O-])c1.Cl (configuration not stated) [Nicardipine HCl] + CC(C)C[C@H](NC(=O)[C@H](CCc1ccccc1)NC(=O)CN1CCOCC1)C(=O)N[C@@H](Cc1ccccc1)C(=O)N[C@@H](CC(C)C)C(=O)[C@@]1(C)CO1 [Carfilzomib],cell viability of combination,[1],115
same,cell viability of combination,[2],52
Cc1c(-c2ccc(O)cc2)n(Cc2ccc(OCCN3CCCCCC3)cc2)c2ccc(O)cc12.Cl [Bazedoxifene HCl] + CC(C)C[C@H](NC(=O)[C@H](CCc1ccccc1)NC(=O)CN1CCOCC1)C(=O)N[C@@H](Cc1ccccc1)C(=O)N[C@@H](CC(C)C)C(=O)[C@@]1(C)CO1 [Carfilzomib],cell viability of combination,[1],107
same,cell viability of combination,[2],64.4
same,cell viability of combination,[3],11.3
CO[C@H]1C[C@@H]2CC[C@@H](C)[C@@](O)(O2)C(=O)C(=O)N2CCCC[C@H]2C(=O)O[C@H]([C@H](C)C[C@@H]2CC[C@@H](O)[C@H](OC)C2)CC(=O)[C@H](C)/C=C(\C)[C@@H](O)[C@@H](OC)C(=O)[C@H](C)C[C@H](C)/C=C/C=C/C=C/1C [Rapamycin (Sirolimus)] + CC(C)C[C@H](NC(=O)[C@H](CCc1ccccc1)NC(=O)CN1CCOCC1)C(=O)N[C@@H](Cc1ccccc1)C(=O)N[C@@H](CC(C)C)C(=O)[C@@]1(C)CO1 [Carfilzomib],cell viability of combination,[1],68.3
same,cell viability of combination,[2],49.1
Clc1ccc(C(Cn2ccnc2)OCc2c(Cl)cccc2Cl)c(Cl)c1.O=[N+]([O-])O (configuration not stated) [Isoconazole nitrate] + CC(C)C[C@H](NC(=O)[C@H](CCc1ccccc1)NC(=O)CN1CCOCC1)C(=O)N[C@@H](Cc1ccccc1)C(=O)N[C@@H](CC(C)C)C(=O)[C@@]1(C)CO1 [Carfilzomib],cell viability of combination,[1],92.6
same,cell viability of combination,[2],61.5
same,cell viability of combination,[3],16.4
Cc1cccc(CN2CCN(C(c3ccccc3)c3ccc(Cl)cc3)CC2)c1.Cl.Cl (configuration not stated) [Meclizine 2HCl] + CC(C)C[C@H](NC(=O)[C@H](CCc1ccccc1)NC(=O)CN1CCOCC1)C(=O)N[C@@H](Cc1ccccc1)C(=O)N[C@@H](CC(C)C)C(=O)[C@@]1(C)CO1 [Carfilzomib],cell viability of combination,[1],105
same,cell viability of combination,[2],57.2
Cc1nc(NC(=O)N2CCCC2C(N)=O)sc1-c1ccnc(C(C)(C)C(F)(F)F)c1 (configuration not stated) + CC(C)C[C@H](NC(=O)[C@H](CCc1ccccc1)NC(=O)CN1CCOCC1)C(=O)N[C@@H](Cc1ccccc1)C(=O)N[C@@H](CC(C)C)C(=O)[C@@]1(C)CO1 [Carfilzomib],cell viability of combination,[1],62.6
same,cell viability of combination,[2],42.3
same,cell viability of combination,[3],20
CCCCc1oc2ccc(NS(C)(=O)=O)cc2c1C(=O)c1ccc(OCCCN(CCCC)CCCC)cc1.Cl [Dronedarone HCl] + CC(C)C[C@H](NC(=O)[C@H](CCc1ccccc1)NC(=O)CN1CCOCC1)C(=O)N[C@@H](Cc1ccccc1)C(=O)N[C@@H](CC(C)C)C(=O)[C@@]1(C)CO1 [Carfilzomib],cell viability of combination,[1],92.3
same,cell viability of combination,[2],59.9
COc1cc2nccc(Oc3ccc(NC(=O)C4(C(=O)Nc5ccc(F)cc5)CC4)cc3)c2cc1OC.O=C(O)CC(O)C(=O)O [Cabozantinib malate (XL184)] + CC(C)C[C@H](NC(=O)[C@H](CCc1ccccc1)NC(=O)CN1CCOCC1)C(=O)N[C@@H](Cc1ccccc1)C(=O)N[C@@H](CC(C)C)C(=O)[C@@]1(C)CO1 [Carfilzomib],cell viability of combination,[1],77
same,cell viability of combination,[2],57.2
COc1cccc2c1C(=O)c1c(O)c3c(c(O)c1C2=O)CC(O)(C(=O)CO)CC3OC1CC(N)C(O)C(C)O1.Cl (configuration not stated) [Doxorubicin (Adriamycin) HCl] + CC(C)C[C@H](NC(=O)[C@H](CCc1ccccc1)NC(=O)CN1CCOCC1)C(=O)N[C@@H](Cc1ccccc1)C(=O)N[C@@H](CC(C)C)C(=O)[C@@]1(C)CO1 [Carfilzomib],cell viability of combination,[1],60.9
same,cell viability of combination,[2],30.2
same,cell viability of combination,[3],7.61
CNC(=O)c1cc(Oc2ccc(NC(=O)Nc3ccc(Cl)c(C(F)(F)F)c3)c(F)c2)ccn1 [Regorafenib] + CC(C)C[C@H](NC(=O)[C@H](CCc1ccccc1)NC(=O)CN1CCOCC1)C(=O)N[C@@H](Cc1ccccc1)C(=O)N[C@@H](CC(C)C)C(=O)[C@@]1(C)CO1 [Carfilzomib],cell viability of combination,[1],74.6
same,cell viability of combination,[2],58.6
same,cell viability of combination,[3],22.4
Cc1ccc(NC(=O)c2ccc(CN3CCN(C)CC3)cc2)cc1Nc1nc(-c2cccnc2)cs1 [Masitinib (AB1010)] + CC(C)C[C@H](NC(=O)[C@H](CCc1ccccc1)NC(=O)CN1CCOCC1)C(=O)N[C@@H](Cc1ccccc1)C(=O)N[C@@H](CC(C)C)C(=O)[C@@]1(C)CO1 [Carfilzomib],cell viability of combination,[1],86.3
same,cell viability of combination,[2],69.6
same,cell viability of combination,[3],28.7
Clc1ccc(COC(Cn2ccnc2)c2ccc(Cl)cc2Cl)cc1.O=[N+]([O-])O (configuration not stated) [Econazole nitrate] + CC(C)C[C@H](NC(=O)[C@H](CCc1ccccc1)NC(=O)CN1CCOCC1)C(=O)N[C@@H](Cc1ccccc1)C(=O)N[C@@H](CC(C)C)C(=O)[C@@]1(C)CO1 [Carfilzomib],cell viability of combination,[1],89.1
same,cell viability of combination,[2],59.8
CCCSc1nc(NC2CC2c2ccc(F)c(F)c2)c2nnn(C3CC(OCCO)C(O)C3O)c2n1 (configuration not stated) [Ticagrelor] + CN(C)C/C=C/C(=O)Nc1cc2c(Nc3ccc(F)c(Cl)c3)ncnc2cc1O[C@H]1CCOC1 [Afatinib],cell viability of combination,[4],57.8
same,cell viability of combination,[5],72.2
same,cell viability of combination,[6],43
CN(C)CC=CC(=O)Nc1cc2c(Nc3ccc(F)c(Cl)c3)ncnc2cc1OC1CCOC1.O=C(O)C=CC(=O)O.O=C(O)C=CC(=O)O (configuration not stated) [Afatinib dimaleate] + CN(C)C/C=C/C(=O)Nc1cc2c(Nc3ccc(F)c(Cl)c3)ncnc2cc1O[C@H]1CCOC1 [Afatinib],cell viability of combination,[4],50.8
same,cell viability of combination,[5],24.5
same,cell viability of combination,[6],35.4
CC(C)N=c1cc2n(-c3ccc(Cl)cc3)c3ccccc3nc-2cc1Nc1ccc(Cl)cc1 [Clofazimine] + CC(C)C[C@H](NC(=O)[C@H](CCc1ccccc1)NC(=O)CN1CCOCC1)C(=O)N[C@@H](Cc1ccccc1)C(=O)N[C@@H](CC(C)C)C(=O)[C@@]1(C)CO1 [Carfilzomib],cell viability of combination,[1],71.9
same,cell viability of combination,[2],62.7
same,cell viability of combination,[3],16.7
C#Cc1cccc(Nc2ncnc3cc(OCCOC)c(OCCOC)cc23)c1 [Erlotinib] + CN(C)C/C=C/C(=O)Nc1cc2c(Nc3ccc(F)c(Cl)c3)ncnc2cc1O[C@H]1CCOC1 [Afatinib],cell viability of combination,[4],41.1
same,cell viability of combination,[5],55
same,cell viability of combination,[6],42
CNC(=O)c1cc(Oc2ccc(NC(=O)Nc3ccc(Cl)c(C(F)(F)F)c3)c(F)c2)ccn1.Cl [Regorafenib hydrochloride] + CC(C)C[C@H](NC(=O)[C@H](CCc1ccccc1)NC(=O)CN1CCOCC1)C(=O)N[C@@H](Cc1ccccc1)C(=O)N[C@@H](CC(C)C)C(=O)[C@@]1(C)CO1 [Carfilzomib],cell viability of combination,[1],77.7
same,cell viability of combination,[2],52.7
same,cell viability of combination,[3],32.8
Cl.OC(c1cc(C(F)(F)F)nc2c(C(F)(F)F)cccc12)C1CCCCN1 (configuration not stated) [Mefloquine hydrochloride] + CC(C)C[C@H](NC(=O)[C@H](CCc1ccccc1)NC(=O)CN1CCOCC1)C(=O)N[C@@H](Cc1ccccc1)C(=O)N[C@@H](CC(C)C)C(=O)[C@@]1(C)CO1 [Carfilzomib],cell viability of combination,[1],82.9
same,cell viability of combination,[2],51.6
same,cell viability of combination,[3],20.3
CC(C)CC(NC(=O)CNC(=O)c1cc(Cl)ccc1Cl)B(O)O (configuration not stated) + CC(C)C[C@H](NC(=O)[C@H](CCc1ccccc1)NC(=O)CN1CCOCC1)C(=O)N[C@@H](Cc1ccccc1)C(=O)N[C@@H](CC(C)C)C(=O)[C@@]1(C)CO1 [Carfilzomib],cell viability of combination,[1],43.7
same,cell viability of combination,[2],19.8
same,cell viability of combination,[3],9.5
CCCCCOc1ccc(-c2ccc(-c3ccc(C(=O)N[C@H]4C[C@@H](O)[C@@H](O)NC(=O)[C@@H]5[C@@H](O)[C@@H](C)CN5C(=O)[C@H]([C@@H](C)O)NC(=O)[C@H]([C@H](O)[C@@H](O)c5ccc(O)cc5)NC(=O)[C@@H]5C[C@@H](O)CN5C(=O)[C@H]([C@@H](C)O)NC4=O)cc3)cc2)cc1 [Anidulafungin] + CN(C)C/C=C/C(=O)Nc1cc2c(Nc3ccc(F)c(Cl)c3)ncnc2cc1O[C@H]1CCOC1 [Afatinib],cell viability of combination,[4],55.5
same,cell viability of combination,[5],68.6
same,cell viability of combination,[6],43
COc1ccc2cc1Oc1ccc(cc1)CC1c3c(cc4c(c3Oc3cc5c(cc3OC)CCN(C)C5C2)OCO4)CCN1C (configuration not stated) [Cepharanthine] + CC(C)C[C@H](NC(=O)[C@H](CCc1ccccc1)NC(=O)CN1CCOCC1)C(=O)N[C@@H](Cc1ccccc1)C(=O)N[C@@H](CC(C)C)C(=O)[C@@]1(C)CO1 [Carfilzomib],cell viability of combination,[1],76.2
same,cell viability of combination,[2],45.8
same,cell viability of combination,[3],9.41
